# Measured values published in paper PMC4336329 (PLoS ONE, 2015).
# The campaign covered roughly 310,000 compounds. About 2,200 (0.71%) showed an effect of 50% or more. Effects have a minus sign here. The full list was thinned out, with strong results kept by preference.
# Target: human ether-à-go-go-related gene (hERG) potassium channel (human, UniProt Q12809)
# Experiment: primary screen, population patch clamp on CHO cells stably expressing hERG; higher = less effect of the substance
# human ether-à-go-go-related gene (hERG) potassium channel, sequence (Q12809 whole entry, looked up): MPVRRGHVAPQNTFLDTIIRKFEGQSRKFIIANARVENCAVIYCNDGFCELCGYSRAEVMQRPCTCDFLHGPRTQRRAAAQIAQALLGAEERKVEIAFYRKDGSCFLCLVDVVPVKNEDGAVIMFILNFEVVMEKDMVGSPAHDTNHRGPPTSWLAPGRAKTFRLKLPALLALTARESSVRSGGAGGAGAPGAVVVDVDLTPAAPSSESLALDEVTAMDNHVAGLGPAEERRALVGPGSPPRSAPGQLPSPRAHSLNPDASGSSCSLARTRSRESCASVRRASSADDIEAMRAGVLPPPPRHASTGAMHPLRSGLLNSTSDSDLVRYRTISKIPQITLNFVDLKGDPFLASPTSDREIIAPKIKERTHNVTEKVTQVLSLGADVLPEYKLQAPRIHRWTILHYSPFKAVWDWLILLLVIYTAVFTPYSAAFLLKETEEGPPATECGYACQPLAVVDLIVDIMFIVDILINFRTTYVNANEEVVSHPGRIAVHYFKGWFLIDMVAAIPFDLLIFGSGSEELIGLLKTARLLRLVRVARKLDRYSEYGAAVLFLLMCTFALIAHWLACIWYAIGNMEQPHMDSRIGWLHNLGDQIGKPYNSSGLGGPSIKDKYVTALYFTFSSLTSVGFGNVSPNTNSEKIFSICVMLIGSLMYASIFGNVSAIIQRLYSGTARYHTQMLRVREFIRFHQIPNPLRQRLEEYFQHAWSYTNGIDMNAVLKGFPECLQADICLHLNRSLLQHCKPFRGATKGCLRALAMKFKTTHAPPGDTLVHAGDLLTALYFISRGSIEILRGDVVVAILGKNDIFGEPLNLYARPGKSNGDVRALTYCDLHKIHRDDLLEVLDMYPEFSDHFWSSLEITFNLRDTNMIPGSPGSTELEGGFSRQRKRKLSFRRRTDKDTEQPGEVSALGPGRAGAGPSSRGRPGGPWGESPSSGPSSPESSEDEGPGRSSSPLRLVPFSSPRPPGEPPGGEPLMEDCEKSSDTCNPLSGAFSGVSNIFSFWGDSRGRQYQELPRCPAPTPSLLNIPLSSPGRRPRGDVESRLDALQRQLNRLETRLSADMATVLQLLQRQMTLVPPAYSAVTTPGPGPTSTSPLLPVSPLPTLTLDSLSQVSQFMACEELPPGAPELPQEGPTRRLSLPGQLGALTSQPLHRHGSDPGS
row,Compound,"hERG current change (%, negative = inhibition) at 1uM"
1,C/C=C(\C)C(=O)NCCN1C2=NC[C@H](C(C)C)N2C[C@H]1Cc1ccc(O)cc1,29.8%
2,Clc1ccc(/C=N/Nc2nnc(-c3ncc[nH]3)c3ccccc23)cc1,4.89%
3,CCOc1ccc(N2C(=O)c3cccnc3C2Nc2ccc(OC)cc2)cc1 (stereo not drawn),1.01%
4,Cc1[nH]ccc(=O)c1OCc1c(F)cccc1Cl,12.8%
5,CCOC(=O)Nc1ccc2c(c1)N(C(=O)CCN(C)C)c1ccccc1S2.Cl,-5.69%
6,CCOc1ccccc1CNCCc1ccc2c(c1)OCO2.Cl,1.75%
7,CCCCCCn1cc(C(=O)O)c(=O)c2cc(F)c(N3CCCCC3)cc21,14%
8,CCN(CC)c1ccc(/C=N/NC(=O)CNC(=O)c2ccccn2)cc1,-7.85%
9,Cc1ccc(C(=O)N/C(=C\c2ccccc2)C(=O)NCCCn2ccnc2)cc1,-87%
10,Cc1cc(C)n2nc(NCc3cccc(Br)c3)nc2n1,-32.1%
11,COc1ccc(N2CCN(C(=O)c3oc4ccccc4c3NC(=O)Cc3cccc(OC)c3)CC2)cc1,3.16%
12,O=C(Nc1ccccc1SCC1CSc2nc3ccccc3c(=O)n21)c1cccc(Cl)c1 (stereo not drawn),-49.6%
13,Cc1cc(OCC(=O)N2CCC(C(=O)O)(c3ccccc3)CC2)c2c(C)c(C)c(=O)oc2c1,4.94%
14,CCOc1ccc(C(=O)N2CCCC2)cc1,10.9%
15,CC(C(=O)Nc1cccc(S(=O)(=O)N2CCOCC2)c1)N1CCN(C/C=C/c2ccccc2)CC1 (stereo not drawn),-32.5%
16,CN(Cc1ccccc1)C(=O)C1CCN(S(=O)(=O)c2ccc(-n3cnnn3)cc2)CC1,-62%
17,O=[N+]([O-])c1ccc(N2CCOCC2)c2cccnc12,-7.04%
18,COC(=O)c1ccc(CS(=O)(=O)c2ccccc2C)o1,2.66%
19,C[C@@H](CN1C2=NC[C@H](Cc3ccc(O)cc3)N2C[C@H]1Cc1ccc(O)cc1)NC(=O)CCC1CCCCC1,12.5%
20,Br.CC1(C(=O)CSc2n[nH]c(-c3ccccc3Cl)n2)CCC(=O)O1 (stereo not drawn),8.24%
21,O=C(/C=C/c1ccc(-c2ccccc2)o1)c1ccccc1,10.1%
22,Cc1[nH]n(-c2ccc([N+](=O)[O-])cc2)c(=O)c1C=NCCc1ccc(S(N)(=O)=O)cc1,13.6%
23,COC(=O)c1c(NC(=O)CN2CCN(Cc3ccc4c(c3)OCO4)CC2)sc(C)c1C.O=C(O)C(=O)O,5.45%
24,O=C(N/C(=C\c1ccco1)C(=O)N1CCOCC1)c1ccc([N+](=O)[O-])cc1,-55.9%
25,Cl.Cn1c(=N)n(CC(O)c2ccco2)c2ccccc21 (stereo not drawn),1.97%
26,COc1ccc(CCN(C)C/C=C/c2ccccc2)cc1OC,-43.3%
27,Cc1cc(C)nc(/N=C2\NC(=O)CC3C(=O)NCCN23)n1 (stereo not drawn),13.1%

row,Compound,"hERG current change (%, negative = inhibition) at 1uM"
1,O=C(NC1CC1)c1ccc2snnc2c1,6.14%
2,CC(=O)Nc1cccc(N2CCCC2=O)c1,4.99%
3,COc1ccc([N+](=O)[O-])cc1NC(=O)CSCc1ccccc1,13.5%
4,CCN1C(=O)/C(=C/c2ccc(N(CC)CC)cc2OC)C(=O)NC1=S,5.05%
5,O=[N+]([O-])c1ccc(S(=O)(=O)N(CC(O)CN2CCCCC2)c2ccccc2)cc1 (stereo not drawn),-80.4%
6,O=C1CC(N2CCN(C/C=C/c3ccccc3)CC2)C(=O)N1Cc1ccc(N2CCCC2=O)cc1 (stereo not drawn),-13%
7,O=C(NCc1ccccc1)/C(=C\c1ccc([N+](=O)[O-])cc1)NC(=O)c1ccco1,-19.6%
8,Cc1cccc(NS(=O)(=O)c2ccc3c(c2)NC(=O)CC(=O)N3)c1,18.4%
9,O=C(O)c1ccc(N/N=C/c2ccncc2)cc1,10%
10,O=C1OC(c2ccccc2)c2ccccc21 (stereo not drawn),9.85%
11,CCCCn1c(N)c(N(CC(C)C)C(=O)c2cccc(S(=O)(=O)N3CCCCCC3)c2)c(=O)[nH]c1=O,4.52%
12,O=C(NCCO)/C(=C/c1ccc(Br)cc1)NC(=O)c1cccs1,-8.3%
13,Cc1ccc2nc3c(cc(C(=O)NC4CCS(=O)(=O)C4)n3Cc3ccccc3)c(=O)n2c1 (stereo not drawn),21.4%
14,CN(C)CCCN(C(=O)COc1ccccc1)c1nc2c(Cl)cccc2s1.Cl,-45.5%
15,Brc1ccc2c(c1)OCCOCCOCCOCCOCCO2,-78.6%
16,COc1ccc(C[C@H]2CN3C(=NC[C@@H]3Cc3ccc(O)cc3)N2C[C@H](C)NC(=O)c2ccc(C)c(Br)c2)cc1,-60.1%
17,Cn1nccc1C(=O)NC1CC(C)(C)Cc2c1cnn2-c1ccc(F)cc1 (stereo not drawn),-20%
18,O=C(c1ccccc1Br)N1CCCC(c2nc(-c3cccs3)no2)C1 (stereo not drawn),13.2%
19,CN(C)c1ccc(N=C/C=C2\N(C)c3ccccc3C2(C)C)cc1,-84.7%
20,O=C1c2ccccc2C(=O)N1CCSc1nnc(-c2ccco2)n1Cc1ccccc1,-51.1%
21,O=C(COc1ccc(Cl)cc1)N1CCN(C2CCCC2)CC1.O=C(O)C(=O)O,-68.4%
22,COc1cc(/C(C)=N/N2CCN(Cc3ccc(C)cc3)CC2)ccc1O,-3.97%
23,COc1ccc(OC)c(S(=O)(=O)NCC(=O)NC2CCCCCC2)c1,16%
24,CCOC(=O)c1cc(S(=O)(=O)N2CCN(Cc3ccccc3)CC2)cn1C,7.46%
25,CCc1nc(SCC(=O)c2ccc(Cl)s2)c2oc3ccccc3c2n1,9.25%
26,Cc1ccc(NC(=O)CSc2nnc(-c3cccnc3)n2CCN2CCCCC2)cc1,-53.7%
27,Cl.O=C(CN1CCN(C2CCCCC2)CC1)Nc1ccccc1-c1ccccc1,-70%
